Experimental findings from PMC4081100, “A DNA-binding-site landscape and regulatory network analysis for NAC transcription factors in Arabidopsis thaliana” are described below.

Holding throughout (assay): universal protein binding microarray (PBM); transcription factors of Arabidopsis thaliana; high values mean tight binding
One experiment addresses T1, GST-ANAC055(1-171) (Arabidopsis thaliana, UniProt Q9LDY8 1-171).
T1 sequence: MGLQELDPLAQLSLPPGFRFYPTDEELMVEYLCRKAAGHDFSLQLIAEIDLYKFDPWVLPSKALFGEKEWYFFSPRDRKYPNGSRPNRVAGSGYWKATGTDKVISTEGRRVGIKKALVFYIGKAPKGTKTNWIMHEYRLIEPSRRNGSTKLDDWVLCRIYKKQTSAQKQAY
The following applies: protein: recombinant; tags: GST; chain copies: 2; dsDNA, one strand shown. Put shortly:
(§1)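 Each value is a normalised enrichment score (E-score) describing binding. The GST-tagged proteins, NAC-domain, full-length or DNA-binding-domain, were induced in cells (zinc-finger proteins with zinc acetate added) and purified on glutathione–Sepharose 4B. They were applied at 200 to 500 nM final, in duplicate, to double-stranded custom all-10-mer Agilent 4 × 180K arrays, and gapped and ungapped 8-mers were scored.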

The target of another experiment is T2, GST-ATAF1 NAC domain (Arabidopsis thaliana, UniProt Q39013 7-158).
T2 sequence: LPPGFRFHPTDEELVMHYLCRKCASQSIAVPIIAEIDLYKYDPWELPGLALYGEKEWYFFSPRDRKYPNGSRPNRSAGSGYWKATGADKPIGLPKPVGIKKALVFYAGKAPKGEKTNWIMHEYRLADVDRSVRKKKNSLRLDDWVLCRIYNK
The following applies: protein: recombinant; tags: GST; chain copies: 2; dsDNA, one strand shown. Put shortly:
as §1

Experiment [1] deals with T3, GST-ANAC092(1-285) full length (Arabidopsis thaliana, UniProt Q9FKA0 1-285).
T3 sequence: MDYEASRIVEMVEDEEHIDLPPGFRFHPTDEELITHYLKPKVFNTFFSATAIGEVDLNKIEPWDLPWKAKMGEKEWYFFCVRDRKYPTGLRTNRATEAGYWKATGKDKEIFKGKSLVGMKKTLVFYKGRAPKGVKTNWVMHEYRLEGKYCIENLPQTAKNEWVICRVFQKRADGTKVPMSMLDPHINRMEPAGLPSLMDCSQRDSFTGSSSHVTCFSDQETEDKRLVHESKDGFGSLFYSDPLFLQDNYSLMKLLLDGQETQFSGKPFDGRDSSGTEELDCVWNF
The settings on record: protein: recombinant; tags: GST; chain copies: 2; dsDNA, one strand shown. In short, it runs like this: as §1

The next experiment concerns the target T4, GST-NST2(1-184) (Arabidopsis thaliana, UniProt Q9M274 1-184).
T4 sequence: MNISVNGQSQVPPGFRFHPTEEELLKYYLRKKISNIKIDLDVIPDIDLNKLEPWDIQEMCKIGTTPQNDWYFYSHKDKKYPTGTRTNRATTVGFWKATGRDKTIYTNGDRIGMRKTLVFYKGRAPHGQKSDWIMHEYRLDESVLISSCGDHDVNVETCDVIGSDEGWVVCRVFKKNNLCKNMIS
The following applies: protein: recombinant; tags: GST; chain copies: 2; dsDNA, one strand shown. In short, it runs like this: as §1

Another experiment has as its target T5, GST-VND3 NAC domain (Arabidopsis thaliana, UniProt Q9FH59 12-162).
T5 sequence: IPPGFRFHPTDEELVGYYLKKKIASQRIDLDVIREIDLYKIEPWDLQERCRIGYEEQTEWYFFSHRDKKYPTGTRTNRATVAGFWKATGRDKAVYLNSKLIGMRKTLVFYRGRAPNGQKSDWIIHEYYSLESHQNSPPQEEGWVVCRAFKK
The following applies: protein: recombinant; tags: GST; chain copies: 2; dsDNA, one strand shown. In short, it runs like this:
as §1

Another experiment concerns the target T6, GST-VND7 NAC domain (Arabidopsis thaliana, UniProt Q9C8W9 9-158).
T6 sequence: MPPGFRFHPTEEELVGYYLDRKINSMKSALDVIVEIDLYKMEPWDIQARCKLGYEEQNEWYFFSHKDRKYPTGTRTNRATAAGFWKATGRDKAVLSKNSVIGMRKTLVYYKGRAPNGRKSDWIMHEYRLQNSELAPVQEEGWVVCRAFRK
The following applies: protein: recombinant; tags: GST; chain copies: 2; dsDNA, one strand shown. In short, it runs like this: as §1

The target of a further experiment is GST-WRKY1(266-371) (Arabidopsis thaliana, UniProt Q9SI37 266-371). The following applies: protein: recombinant; tags: GST; dsDNA, one strand shown. In short, it runs like this:
as §1

For a further experiment, the target named is GST-NTL6(1-168) (Arabidopsis thaliana, UniProt Q9SCK6 1-168). The settings on record: protein: recombinant; tags: GST; chain copies: 2; dsDNA, one strand shown. Put shortly:
as §1

A further experiment addresses T7, GST-NAP(1-166) (Arabidopsis thaliana, UniProt O49255 1-166).
T7 sequence: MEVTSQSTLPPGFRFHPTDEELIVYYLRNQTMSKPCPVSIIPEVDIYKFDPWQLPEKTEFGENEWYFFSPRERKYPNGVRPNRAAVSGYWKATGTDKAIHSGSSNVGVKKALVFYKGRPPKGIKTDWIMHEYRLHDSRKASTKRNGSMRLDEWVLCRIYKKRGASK
The following applies: protein: recombinant; tags: GST; chain copies: 2; dsDNA, one strand shown. Put shortly:
as §1

A further experiment concerns the target T8, GST-ANAC092(1-176) (Arabidopsis thaliana, UniProt Q9FKA0 1-176).
T8 sequence: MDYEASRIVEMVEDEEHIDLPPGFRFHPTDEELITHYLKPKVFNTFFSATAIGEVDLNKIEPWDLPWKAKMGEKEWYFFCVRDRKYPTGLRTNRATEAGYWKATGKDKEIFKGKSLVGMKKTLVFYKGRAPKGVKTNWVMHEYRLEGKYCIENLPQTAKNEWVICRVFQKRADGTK
The following applies: protein: recombinant; tags: GST; chain copies: 2; dsDNA, one strand shown. Put shortly:
as §1

The target in the next experiment is T9, GST-ANAC019 NAC domain (Arabidopsis thaliana, UniProt Q9C932 14-162).
T9 sequence: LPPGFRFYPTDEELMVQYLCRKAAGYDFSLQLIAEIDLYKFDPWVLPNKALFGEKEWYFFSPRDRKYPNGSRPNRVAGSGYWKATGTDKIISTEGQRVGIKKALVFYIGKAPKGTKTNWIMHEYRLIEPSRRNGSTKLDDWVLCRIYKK
The following applies: protein: recombinant; tags: GST; chain copies: 2; dsDNA, one strand shown. Put shortly:
as §1

For a further experiment, the target named is T10, GST-NTL8 NAC domain (Arabidopsis thaliana, UniProt Q9XIN7 14-156).
T10 sequence: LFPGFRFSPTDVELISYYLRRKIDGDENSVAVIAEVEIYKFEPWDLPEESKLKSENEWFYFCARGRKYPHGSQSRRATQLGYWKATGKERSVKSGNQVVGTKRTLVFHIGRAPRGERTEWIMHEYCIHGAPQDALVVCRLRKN
The settings on record: protein: recombinant; tags: GST; chain copies: 2; dsDNA, one strand shown. Put shortly:
as §1

GST-NTL6(1-168), sequence (Q9SCK6 1-168): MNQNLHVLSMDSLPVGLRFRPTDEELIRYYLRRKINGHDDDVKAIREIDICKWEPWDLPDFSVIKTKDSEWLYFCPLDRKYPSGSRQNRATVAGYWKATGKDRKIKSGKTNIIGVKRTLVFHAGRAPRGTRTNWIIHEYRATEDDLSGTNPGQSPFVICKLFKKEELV
GST-WRKY1(266-371), sequence (Q9SI37 266-371): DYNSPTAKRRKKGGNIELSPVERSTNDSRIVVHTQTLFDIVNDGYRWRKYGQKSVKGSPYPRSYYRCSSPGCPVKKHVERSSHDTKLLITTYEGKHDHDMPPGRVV

As to AATAGTCA, the binding signal amounted to 0.0507 E-score with GST-ANAC055(1-171); 0.061 E-score in the experiment with GST-ATAF1 NAC domain; 0.113 E-score in [1]; 0.0657 E-score with GST-NST2(1-184); 0.178 E-score with GST-VND3 NAC domain; 0.143 E-score in the experiment with GST-VND7 NAC domain. The binding signal with GST-WRKY1(266-371) came out at 0.413 E-score.
Consider ATGGTCAA, for which the binding signal with GST-NTL6(1-168) stood at 0.05 E-score; with GST-ANAC055(1-171), 0.0866 E-score; with GST-ATAF1 NAC domain, 0.155 E-score; in the experiment with GST-NST2(1-184) it was 0.0826 E-score; in the experiment with GST-VND3 NAC domain it was 0.138 E-score; with GST-WRKY1(266-371) it was 0.485 E-score.
As for GTCAAATA, the binding signal with GST-NTL6(1-168) was found to be 0.0593 E-score; with GST-ANAC055(1-171) it was 0.0664 E-score; with GST-ATAF1 NAC domain, 0.141 E-score; with GST-NAP(1-166), 0.0873 E-score; with GST-VND3 NAC domain, 0.0795 E-score; with GST-VND7 NAC domain, 0.139 E-score. In addition, the binding signal with GST-WRKY1(266-371) was 0.461 E-score.
AATGTCAA: the binding signal was determined as 0.155 E-score with GST-ANAC055(1-171); 0.19 E-score in the experiment with GST-ATAF1 NAC domain; 0.13 E-score in the experiment with GST-NAP(1-166); 0.0715 E-score with GST-NST2(1-184); 0.104 E-score with GST-VND3 NAC domain; 0.0638 E-score in the experiment with GST-VND7 NAC domain. In the experiment with GST-WRKY1(266-371), the binding signal came to 0.404 E-score.
Take ACACGGTA: the binding signal in the experiment with GST-ANAC092(1-176) came out at 0.437 E-score; with GST-ANAC019 NAC domain, 0.286 E-score; with GST-ANAC055(1-171) it was 0.265 E-score; with GST-ATAF1 NAC domain, 0.21 E-score; in experiment [1] it was 0.443 E-score; in the experiment with GST-NAP(1-166), 0.234 E-score. For the same sequence, the values for the binding signal with GST-NST2(1-184), with GST-VND3 NAC domain and in the experiment with GST-VND7 NAC domain were 0.202 E-score, 0.227 E-score and 0.123 E-score, respectively.
Consider AGAGTCAA, for which the binding signal is 0.108 E-score with GST-ANAC019 NAC domain; 0.0818 E-score with GST-NST2(1-184); 0.0953 E-score with GST-VND3 NAC domain; 0.0931 E-score in the experiment with GST-VND7 NAC domain; 0.48 E-score in the experiment with GST-WRKY1(266-371).
ATAGTCAA: the binding signal with GST-ANAC055(1-171) came out at 0.122 E-score; with GST-ATAF1 NAC domain it was 0.263 E-score; in experiment [1] it was 0.12 E-score; with GST-NAP(1-166), 0.0851 E-score; with GST-NST2(1-184) it was 0.146 E-score; with GST-VND3 NAC domain, 0.211 E-score. In addition, the binding signal in the experiment with GST-VND7 NAC domain is 0.12 E-score; with GST-WRKY1(266-371), 0.473 E-score.
Regarding ACACGGCT, the binding signal with GST-ANAC092(1-176) turned out to be 0.181 E-score; with GST-ANAC019 NAC domain, 0.418 E-score; in the experiment with GST-ANAC055(1-171), 0.347 E-score; in the experiment with GST-ATAF1 NAC domain, 0.264 E-score; in experiment [1], 0.335 E-score; in the experiment with GST-NAP(1-166) it was 0.194 E-score. The binding signal in the experiment with GST-VND3 NAC domain came out at 0.348 E-score; with GST-VND7 NAC domain, 0.321 E-score.
On to ATTGGTCA, for which the binding signal with GST-ANAC092(1-176) came out at 0.0884 E-score; in [1], 0.105 E-score; with GST-VND3 NAC domain it was 0.0748 E-score; in the experiment with GST-WRKY1(266-371) it was 0.454 E-score.
Regarding TCTGGTCA, the binding signal with GST-VND3 NAC domain was determined as 0.059 E-score; in the experiment with GST-WRKY1(266-371), 0.455 E-score.
With CTTGACTC, the binding signal was found to be 0.0601 E-score in the experiment with GST-ANAC092(1-176), 0.0754 E-score with GST-ATAF1 NAC domain, 0.0677 E-score in the experiment with GST-VND3 NAC domain and 0.466 E-score in the experiment with GST-WRKY1(266-371).
AGTCAACT: the binding signal with GST-ANAC019 NAC domain was determined as 0.183 E-score; with GST-ATAF1 NAC domain it was 0.0655 E-score; with GST-VND3 NAC domain it was 0.0667 E-score; in the experiment with GST-VND7 NAC domain, 0.0783 E-score; in the experiment with GST-WRKY1(266-371), 0.486 E-score.
On to CCACGGAA, for which the binding signal with GST-ANAC092(1-176) is 0.219 E-score; with GST-NTL6(1-168), 0.117 E-score; with GST-ANAC019 NAC domain it was 0.427 E-score; with GST-ANAC055(1-171), 0.326 E-score; in the experiment with GST-ATAF1 NAC domain, 0.211 E-score; in experiment [1], 0.244 E-score. The binding signal with GST-NAP(1-166) was 0.149 E-score; in the experiment with GST-NST2(1-184) it was 0.123 E-score; in the experiment with GST-NTL8 NAC domain, 0.107 E-score; with GST-VND3 NAC domain it was 0.343 E-score; in the experiment with GST-VND7 NAC domain, 0.316 E-score.
Consider CATGGTCA, for which the figures for the binding signal in the experiment with GST-VND3 NAC domain and in the experiment with GST-WRKY1(266-371) were 0.0588 E-score and 0.443 E-score, respectively.
As to CACGGCTC, the binding signal with GST-ANAC019 NAC domain was found to be 0.42 E-score; with GST-ANAC055(1-171), 0.384 E-score; with GST-ATAF1 NAC domain it was 0.336 E-score; in experiment [1], 0.18 E-score; with GST-NAP(1-166), 0.3 E-score; with GST-VND3 NAC domain, 0.337 E-score. For the same sequence, the binding signal with GST-VND7 NAC domain stood at 0.377 E-score.
